Experimental data as given in PubChem BioAssay (NCATS).
Results filed as inconclusive are left out. Entries that show only a call come without a potency. Activity calls are given as the source filed them. Calls come from the whole dose curve; as a rule, active = well fitted curve in the direction sought with a large enough effect; inconclusive = small, poorly fitted or top-dose-only effect, or another doubt; inactive = no such curve, though single readings can be large; an effect the other way counts as inactive or inconclusive.

How the values were obtained:
[1] = P-glycoprotein substrates identified in KB-8-5-11 adenocarcinoma cell line, qHTS therapeutic library screen (AID 1346987); note: nearly all actives have a fitted effect of over 65% in size
Outline: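 Luminescence from CellTiter-Glo, read 5 min after addition, quantified survival of KB-8-5-11 (P-gp-overexpressing) cells exposed to compounds for 72 h. AC50 was derived from concentration-response curves.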

[2] = system: Zika virus NS2B-NS3 protease (unlinked complex); experiment: Primary screen GU Rhodamine qHTS for Zika virus inhibitors: Unlinked NS2B-NS3 protease assay (AID 1347159); note: nearly all actives have a fitted effect of over 60% in size
Outline: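 Unlinked NS2B/NS3, 25 nM; Rhod110 peptide, 1.5 microM; compounds, up to 114 microM. Reaction run 15 min at RT in 10 mM Tris-HCl pH 8.0, 0.01% Tween 20; kinetic fluorescence change fitted with a 4-parameter Hill model.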

[3] = system: Zika virus NS2B-NS3 protease (linked construct); experiment: Primary screen NINDS Rhodamine qHTS for Zika virus inhibitors (AID 1347160); note: nearly all actives have a fitted effect of over 55% in size; note: potency is the fitted concentration of half-maximal effect
Outline: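 Single-chain NS2B-NS3 protease, 25 nM, pH 8.0; compounds preincubated 15 min. Activity: Rhodamine110 release from 1.5 microM substrate over 15 min, room temperature, data fitted to 4-parameter Hill.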

| SMILES | Potency [1] | Potency [2] | Potency [3] |
| --- | --- | --- | --- |
| COc1cc(C(CO)CO[C@@H]2O[C@H](CO)[C@@H](O)[C@H](O)[C@H]2O)ccc1O (some centres not stated) | inactive | inactive | inactive |
| Cc1ncc(NC(=O)c2ccc(CN3CCN(C)CC3)c(C(F)(F)F)c2)cc1Nc1nccc(-c2cccnc2)n1 | inactive | inactive | inactive |
| CCN=C1N[C@@H]2[C@@H](O)[C@H](O)[C@@H](CO)O[C@@H]2S1 | inactive | inactive | inactive |
| O=C(C1OC1/C=C/c1ccc2c(c1)OCO2)N1CCCCC1 (configuration not stated) | inactive | inactive | inactive |
| OCC1OC(Oc2cc(O)cc(/C=C/c3ccc(OC4OC(CO)C(O)C(O)C4O)cc3O)c2)C(O)C(O)C1O (configuration not stated) | inactive | inactive | inactive |
| CC(=O)OC1(C)CC(O)C2(O)C=COC(OC3OC(CO)C(O)C(O)C3O)C12 (configuration not stated) | inactive | inactive | inactive |
| CC(C(=O)Nc1cc(C#N)ccc1CCCC(=O)O)c1ccc(F)c2ccccc12 (configuration not stated) | inactive |  | inactive |
| O=C(O)CC1(O)C(=O)Nc2ccccc21 (configuration not stated) | inactive |  | inactive |
| O=C(/C=C/c1ccc(O)c(O)c1)OC[C@H]1O[C@@H](OC2CCCCC2O)[C@H](O)[C@@H](O)[C@@H]1O (some centres not stated) | inactive |  | inactive |
| CCC(C)/C=C(C)/C=C/C1=CC2=C(Cl)C(=O)C(C)(OC(C)=O)C(=O)C2=CN1C(CCCN=C(N)N)C(=O)O (configuration not stated) | inactive |  | inactive |
| CC1=C(CCC(C)O[C@@H]2O[C@H](CO)[C@@H](O)[C@H](O)[C@H]2O)C(C)(C)CC(O)C1 (some centres not stated) | inactive |  | inactive |
| CC(=O)OC/C(=C/C(=O)O)CC[C@@H]1C(C)=CC(=O)[C@@H]2C(C)(C)CCC[C@@]12C | inactive |  | inactive |
| C=C1CC/C=C(/C(=O)O)CCC2C1CC2(C)C (configuration not stated) | inactive |  | inactive |
| C[C@]12CC[C@@H]3c4ccc(O)cc4CC[C@H]3[C@@H]1C[C@@H](O[C@@H]1O[C@H](C(=O)O)[C@@H](O)[C@H](O)[C@H]1O)[C@@H]2O | inactive |  | inactive |
| CC(C)[C@@H](C(=O)O)N1Cc2c(cc(O)c3c2O[C@]2(C3)[C@H](C)CCC3C(C)(C)[C@H](O)[C@H](O)C[C@@]32C)C1=O (some centres not stated) | inactive |  | 7.94 µM (active) |
| COCC1OC(OC(C)(C)C2CCC3(C)C=C(C4CCC5C4(C)CC(O)C4OC(C(C)(C)O)CCC45C)CCC3O2)C(NC(C)=O)C(O)C1O (configuration not stated) | inactive |  | inactive |
| COc1cc(O)c(C(=O)O)c(CCc2ccccc2)c1 | inactive |  | 22.4 µM (active) |
| CC[C@H](NC(=O)c1c(O)c(-c2ccccc2)nc2ccccc12)c1ccccc1 | inactive |  | inactive |
| C[C@@H]1O[C@@H](O[C@H]2[C@@H]3C=CO[C@@H](O[C@@H]4O[C@H](CO)[C@@H](O)[C@H](O)[C@H]4O)[C@@H]3[C@@]3(CO)O[C@@H]23)[C@H](OC(=O)/C=C/c2ccc(O)cc2)[C@H](O)[C@H]1O | inactive |  | inactive |
| C/C=C/C=C/C1=C2C(=O)C3(C)C4C(C(=O)CC(O)/C=C/C)=C(O1)C1(C)C2C2(C)OC1(O)C4(C)OC23O (configuration not stated) | inactive |  | inactive |
| CC(C)Oc1ccc(-c2nc(-c3cccc4c3CCC4NCCC(=O)O)no2)cc1C#N (configuration not stated) | inactive |  | inactive |
| CC[C@@H]1[C@H]2CCCCN3C(=O)C[C@H]([C@@H]4[C@H]1OC(=O)[C@H]4C)[C@@H]23 | inactive |  | inactive |
| COc1c(C)c(OCC=C(C)C)cc2c1COC2=O | inactive |  | inactive |
| CC(C)c1ccc2c(c1)C(=O)CC1C(C)(C(=O)O)CCCC21C (configuration not stated) | inactive |  | inactive |
| C[C@H]1[C@H](C)C[C@@H](C(=O)O)C2CC[C@]3(C)C(=CC[C@@H]4[C@@]5(C)CC[C@H](O)C(C)(C)[C@@H]5CC[C@]43C)[C@@H]21 (some centres not stated) | inactive |  | inactive |
| C=C1C(O)CC2C(C(=O)O)=COC(OC3OC(CO)C(O)C(O)C3OC(=O)/C=C\c3ccc(O)cc3)C12 (configuration not stated) | inactive |  | inactive |
| CC(=O)OC1C(O)/C(C)=C\C2C(OC(=O)c3ccccc3)C(C)CC2(OC(C)=O)C(OC(C)=O)C(C)/C=C/C(C)(C)C1OC(C)=O (configuration not stated) | inactive |  | inactive |
| C=CCc1cc(OC)c(OC(C)C(O)c2ccc(O)c(OC)c2)c(OC)c1 (configuration not stated) | inactive |  | inactive |
